Results as given in the supplement of paper PMC10849652.
The full data set covers some 7,900 targets. This sample favours those with a hit. About 0.6% of all pairs of compound and target were hits.

Compound: COC(=O)[C@H](CCSC)NC(=O)C1=C(C=C(C=C1)NC[C@H](CS)N)C2=CC=CC=C2
Assay: log2 fold change, soluble protein after heating vs DMSO (PISA); higher = thermal stabilisation; K562 cells, 10 uM, 30 min; active = over 0.2 and 3.5 SD of the protein, either way, in both replicates (recomputed)
Summary of the method: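 K562 cells at 2×10^6 cells/mL were given 10 μM compound for 30 min. Aliquots then went through 3 min of heating across 48°C-58°C, were pooled, and were extracted in PBS with 0.5% NP-40 at 4°C, and the supernatant after 21,000xg for 90 min was quantified by TMTpro 16plex LC-MS/MS with channel sums equalised. Thermal stability relative to control samples, from duplicates, is given as log2 fold change.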

UniProt Q5JUR7, sequence (Q5JUR7 whole entry, looked up): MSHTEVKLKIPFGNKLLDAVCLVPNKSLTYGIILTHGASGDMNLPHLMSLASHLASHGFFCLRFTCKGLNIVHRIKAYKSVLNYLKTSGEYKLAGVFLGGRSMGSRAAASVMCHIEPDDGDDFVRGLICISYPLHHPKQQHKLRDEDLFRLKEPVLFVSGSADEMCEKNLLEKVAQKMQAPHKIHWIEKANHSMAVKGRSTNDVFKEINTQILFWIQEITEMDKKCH
UniProt P12931, sequence (P12931 whole entry, looked up): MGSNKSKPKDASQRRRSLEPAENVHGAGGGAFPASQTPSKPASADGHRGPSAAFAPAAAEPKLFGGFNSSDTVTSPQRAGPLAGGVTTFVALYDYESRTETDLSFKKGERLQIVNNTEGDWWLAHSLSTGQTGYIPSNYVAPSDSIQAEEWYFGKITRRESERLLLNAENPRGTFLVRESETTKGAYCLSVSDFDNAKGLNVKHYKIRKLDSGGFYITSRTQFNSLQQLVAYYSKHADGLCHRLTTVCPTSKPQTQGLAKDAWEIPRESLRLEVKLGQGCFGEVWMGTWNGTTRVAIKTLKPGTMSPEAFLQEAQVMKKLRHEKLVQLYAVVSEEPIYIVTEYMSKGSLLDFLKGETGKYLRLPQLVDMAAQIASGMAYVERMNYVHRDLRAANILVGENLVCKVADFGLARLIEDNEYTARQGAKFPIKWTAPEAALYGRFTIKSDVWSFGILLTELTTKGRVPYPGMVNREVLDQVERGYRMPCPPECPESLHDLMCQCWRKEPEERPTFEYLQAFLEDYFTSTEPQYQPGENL
UniProt Q9UHD2, sequence (Q9UHD2 whole entry, looked up): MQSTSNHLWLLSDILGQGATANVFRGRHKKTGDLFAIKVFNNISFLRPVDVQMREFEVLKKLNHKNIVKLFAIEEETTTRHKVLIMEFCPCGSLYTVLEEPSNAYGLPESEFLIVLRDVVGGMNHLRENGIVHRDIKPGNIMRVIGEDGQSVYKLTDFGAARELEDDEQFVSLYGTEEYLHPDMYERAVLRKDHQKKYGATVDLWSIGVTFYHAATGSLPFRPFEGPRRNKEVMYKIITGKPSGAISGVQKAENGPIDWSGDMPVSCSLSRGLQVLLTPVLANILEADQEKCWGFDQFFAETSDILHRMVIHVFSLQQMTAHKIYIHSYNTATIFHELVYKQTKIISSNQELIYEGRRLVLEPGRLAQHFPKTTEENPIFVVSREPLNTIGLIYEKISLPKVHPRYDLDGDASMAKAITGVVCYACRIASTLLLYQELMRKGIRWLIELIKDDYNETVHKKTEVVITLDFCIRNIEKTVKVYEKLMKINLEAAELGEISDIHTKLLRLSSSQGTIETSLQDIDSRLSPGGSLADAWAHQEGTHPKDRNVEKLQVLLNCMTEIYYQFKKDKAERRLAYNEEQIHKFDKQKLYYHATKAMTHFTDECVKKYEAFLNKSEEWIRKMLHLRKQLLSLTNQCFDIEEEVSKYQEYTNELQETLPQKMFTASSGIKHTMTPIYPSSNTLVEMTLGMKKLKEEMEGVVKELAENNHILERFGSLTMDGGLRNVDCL
UniProt P51532, sequence (P51532 whole entry, looked up): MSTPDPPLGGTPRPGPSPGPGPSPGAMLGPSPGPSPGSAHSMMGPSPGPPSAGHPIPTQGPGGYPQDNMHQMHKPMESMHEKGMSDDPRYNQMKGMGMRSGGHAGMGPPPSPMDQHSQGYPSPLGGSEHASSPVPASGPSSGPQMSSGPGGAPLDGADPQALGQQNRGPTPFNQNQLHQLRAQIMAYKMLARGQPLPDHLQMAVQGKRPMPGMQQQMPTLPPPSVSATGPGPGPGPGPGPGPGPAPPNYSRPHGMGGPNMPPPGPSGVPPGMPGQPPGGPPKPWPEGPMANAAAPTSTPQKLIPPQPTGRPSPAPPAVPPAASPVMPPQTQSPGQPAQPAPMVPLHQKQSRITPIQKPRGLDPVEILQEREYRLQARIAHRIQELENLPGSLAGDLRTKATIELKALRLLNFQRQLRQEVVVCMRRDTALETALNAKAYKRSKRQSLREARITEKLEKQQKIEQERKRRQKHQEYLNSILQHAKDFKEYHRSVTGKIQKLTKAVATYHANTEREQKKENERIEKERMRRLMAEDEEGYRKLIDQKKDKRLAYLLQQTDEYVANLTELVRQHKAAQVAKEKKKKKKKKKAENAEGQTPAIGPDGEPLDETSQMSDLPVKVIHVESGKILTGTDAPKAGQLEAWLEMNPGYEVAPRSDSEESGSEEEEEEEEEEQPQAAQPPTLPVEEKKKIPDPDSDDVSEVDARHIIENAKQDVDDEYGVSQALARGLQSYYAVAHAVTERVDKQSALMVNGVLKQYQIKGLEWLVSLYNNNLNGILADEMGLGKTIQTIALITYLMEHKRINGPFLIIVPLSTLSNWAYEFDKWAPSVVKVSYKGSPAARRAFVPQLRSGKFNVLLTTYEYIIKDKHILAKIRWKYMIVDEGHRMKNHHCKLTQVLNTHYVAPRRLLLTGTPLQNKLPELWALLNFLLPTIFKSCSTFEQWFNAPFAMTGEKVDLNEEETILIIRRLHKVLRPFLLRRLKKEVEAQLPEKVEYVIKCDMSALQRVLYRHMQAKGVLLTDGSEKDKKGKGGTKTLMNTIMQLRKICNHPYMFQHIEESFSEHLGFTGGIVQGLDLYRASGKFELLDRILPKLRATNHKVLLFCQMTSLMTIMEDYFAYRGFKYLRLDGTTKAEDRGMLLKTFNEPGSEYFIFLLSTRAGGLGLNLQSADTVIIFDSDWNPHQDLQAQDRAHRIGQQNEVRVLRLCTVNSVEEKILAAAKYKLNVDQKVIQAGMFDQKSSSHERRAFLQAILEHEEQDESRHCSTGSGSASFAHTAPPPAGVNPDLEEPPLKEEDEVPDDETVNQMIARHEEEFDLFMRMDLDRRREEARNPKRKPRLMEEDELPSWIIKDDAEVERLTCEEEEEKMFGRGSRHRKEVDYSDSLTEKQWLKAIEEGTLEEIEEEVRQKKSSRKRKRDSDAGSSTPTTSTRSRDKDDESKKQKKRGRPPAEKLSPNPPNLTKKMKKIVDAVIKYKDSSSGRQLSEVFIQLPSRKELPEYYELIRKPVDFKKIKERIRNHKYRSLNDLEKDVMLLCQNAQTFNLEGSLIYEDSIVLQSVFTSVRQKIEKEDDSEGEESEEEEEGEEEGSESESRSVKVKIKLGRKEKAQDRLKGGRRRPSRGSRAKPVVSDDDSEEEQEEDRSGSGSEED
UniProt Q08AE8, sequence (Q08AE8 whole entry, looked up): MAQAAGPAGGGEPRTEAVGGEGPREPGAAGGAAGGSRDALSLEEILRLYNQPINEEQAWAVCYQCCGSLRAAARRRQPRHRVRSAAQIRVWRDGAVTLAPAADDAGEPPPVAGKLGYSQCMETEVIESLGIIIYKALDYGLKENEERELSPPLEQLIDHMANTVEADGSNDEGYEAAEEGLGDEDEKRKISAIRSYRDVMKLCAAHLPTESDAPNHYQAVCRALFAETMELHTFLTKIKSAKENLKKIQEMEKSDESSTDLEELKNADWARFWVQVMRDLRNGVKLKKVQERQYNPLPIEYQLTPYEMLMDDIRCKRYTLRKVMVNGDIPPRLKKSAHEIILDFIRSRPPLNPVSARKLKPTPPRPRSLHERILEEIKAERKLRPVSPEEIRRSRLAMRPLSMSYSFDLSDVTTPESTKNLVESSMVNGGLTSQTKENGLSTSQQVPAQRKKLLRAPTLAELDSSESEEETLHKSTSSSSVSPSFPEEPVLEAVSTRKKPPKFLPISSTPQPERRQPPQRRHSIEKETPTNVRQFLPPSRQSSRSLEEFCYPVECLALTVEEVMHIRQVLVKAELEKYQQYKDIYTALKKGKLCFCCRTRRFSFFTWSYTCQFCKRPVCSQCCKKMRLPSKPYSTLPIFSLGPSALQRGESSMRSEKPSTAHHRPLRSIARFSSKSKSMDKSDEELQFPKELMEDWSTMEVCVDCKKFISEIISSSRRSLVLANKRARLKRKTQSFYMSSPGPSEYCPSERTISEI
UniProt Q9BYN0, sequence (Q9BYN0 whole entry, looked up): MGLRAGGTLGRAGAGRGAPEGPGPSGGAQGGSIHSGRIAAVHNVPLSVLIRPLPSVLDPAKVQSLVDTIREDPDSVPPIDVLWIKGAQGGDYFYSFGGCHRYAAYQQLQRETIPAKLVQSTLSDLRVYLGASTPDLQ
UniProt O60749, sequence (O60749 whole entry, looked up): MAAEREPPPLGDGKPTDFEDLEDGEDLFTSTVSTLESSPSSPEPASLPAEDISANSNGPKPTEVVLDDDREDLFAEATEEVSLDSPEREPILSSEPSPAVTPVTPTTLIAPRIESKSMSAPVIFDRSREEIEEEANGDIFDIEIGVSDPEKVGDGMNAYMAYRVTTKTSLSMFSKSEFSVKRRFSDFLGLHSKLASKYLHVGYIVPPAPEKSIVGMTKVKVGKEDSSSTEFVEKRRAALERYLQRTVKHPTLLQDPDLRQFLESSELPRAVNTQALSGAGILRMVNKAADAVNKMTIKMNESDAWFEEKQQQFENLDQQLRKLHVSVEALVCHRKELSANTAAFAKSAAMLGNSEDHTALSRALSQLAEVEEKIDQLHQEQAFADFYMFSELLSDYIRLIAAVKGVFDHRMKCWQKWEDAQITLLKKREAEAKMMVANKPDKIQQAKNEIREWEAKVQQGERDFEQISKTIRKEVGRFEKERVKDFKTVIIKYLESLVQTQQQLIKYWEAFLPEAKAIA
UniProt P20226, sequence (P20226 whole entry, looked up): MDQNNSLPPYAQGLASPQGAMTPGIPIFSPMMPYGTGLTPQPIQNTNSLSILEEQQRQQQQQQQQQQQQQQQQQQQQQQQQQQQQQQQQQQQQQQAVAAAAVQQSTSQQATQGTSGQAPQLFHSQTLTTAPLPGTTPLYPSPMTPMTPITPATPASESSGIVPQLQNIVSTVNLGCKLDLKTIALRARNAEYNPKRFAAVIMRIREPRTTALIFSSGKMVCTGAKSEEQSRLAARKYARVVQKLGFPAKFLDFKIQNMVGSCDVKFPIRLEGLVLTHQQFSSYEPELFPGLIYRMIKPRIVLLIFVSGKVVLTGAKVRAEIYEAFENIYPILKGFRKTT

log2 fold change, inactive:
SSBP4 (UniProt U3KPY3) -0.121, SNX2 isoform 2 (UniProt O60749) 0.097, TK1 (UniProt K7ERV3) -0.003, TBK1 (UniProt Q9UHD2) 0.001, SLC8B1 (UniProt Q6J4K2) -0.028, TBP (UniProt P20226) -0.071, SLC46A1 (UniProt Q96NT5) -0.011, TCOF1 isoform 6 (UniProt Q13428) -0.053, SPIRE1 (UniProt Q08AE8) -0.074, SPAG9 isoform 4 (UniProt O60271) 0.088, TEX30 (UniProt Q5JUR7) 0.017, SOX5 (UniProt P35711) 0.064, SMPD4 isoform 2 (UniProt Q9NXE4) -0.19, SRC isoform 2 (UniProt P12931) 0.188, SMARCA4 (UniProt P51532) 0.022, TBC1D20 isoform 3 (UniProt Q96BZ9) -0.068, SLC35B4 (UniProt Q969S0) -0.146, TM7SF2 (UniProt O76062) -0.096, SLC38A7 (UniProt Q9NVC3) -0.261, SRXN1 (UniProt Q9BYN0) 0.022, SRSF9 (UniProt Q13242) -0.024, SSB (UniProt E7ERC4) -0.092
